Holding throughout (assay): NCI-60 one-dose screen, 48 h (100 = growth as untreated, 0 = no growth, -100 = all killed)
In one experiment the test system is HCT-15 colon. The note with it: 10 µM unless noted.
Another experiment concerns HT29 colon. The note with it: 10 µM unless noted.
The subject of another experiment is SNB-75 CNS. The note with it: 10 µM unless noted.
Another experiment concerns SNB-19 CNS. The note with it: 10 µM unless noted.
In another experiment the test system is U251 CNS. The note with it: 10 µM unless noted.
In the next experiment the test system is PC-3 prostate. The note with it: 10 µM unless noted.
The test system of another experiment is SK-MEL-5 melanoma. The note with it: 10 µM unless noted.
Another experiment deals with UACC-62 melanoma. The note with it: 10 µM unless noted.
The subject of a further experiment is LOX IMVI melanoma. The note with it: 10 µM unless noted.
The test system of the next experiment is SK-MEL-28 melanoma. The note with it: 10 µM unless noted.
The next experiment relates to SK-MEL-2 melanoma. The note with it: 10 µM.
The next experiment deals with EKVX NSCLC. The note with it: 10 µM unless noted.
The next experiment concerns SN12C renal. The note with it: 10 µM unless noted.
For a further experiment, the system named is UO-31 renal. The note with it: 10 µM unless noted.
A further experiment relates to TK-10 renal. The note with it: 10 µM unless noted.
The next experiment has as its system ACHN renal. The note with it: 10 µM unless noted.
The next experiment deals with CAKI-1 renal. The note with it: 10 µM unless noted.
The test system of the next experiment is A498 renal. The note with it: 10 µM unless noted.
A further experiment concerns CCRF-CEM leukemia. The note with it: 10 µM unless noted.
The subject of a further experiment is MOLT-4 leukemia. The note with it: 10 µM unless noted.

SMILES strings stand for the structures. Compounds without any hit were thinned out: in the full panel of roughly 83,000, 20% have a hit.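 Single-dose data. Exposure time 48 hours. Values below 10 considered active.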 A number with no mark means an inactive call. The source made the active and inactive calls.

On to `CC(=O)Oc1ccccc1C(=O)N=C1[Se]CCN1C(=O)c1ccccc1OC(C)=O`, for which the growth in the experiment on HCT-15 colon is -36.1% (active); in the experiment with HT29 colon, 0.805% (active); with SNB-75 CNS, -65.2% (active); in the experiment on SNB-19 CNS, -48.8% (active); in the experiment on U251 CNS, -63.6% (active); with PC-3 prostate it was -49.7% (active). For the same molecule, the growth in the experiment with SK-MEL-5 melanoma was -57.6% (active); with UACC-62 melanoma, -57.8% (active); in the experiment on LOX IMVI melanoma, -49% (active); in the experiment on SK-MEL-28 melanoma, -27.9% (active); in the experiment with SK-MEL-2 melanoma, -18.4% (active); with EKVX NSCLC, -39% (active). In addition, the growth in the experiment with SN12C renal is -30% (active); in the experiment with UO-31 renal, -91% (active); in the experiment with TK-10 renal it was -72.3% (active); in the experiment with ACHN renal it was -91.5% (active); with CAKI-1 renal, -97.7% (active); in the experiment with A498 renal it was -94% (active). Besides, the values for the growth in the experiment on CCRF-CEM leukemia and with MOLT-4 leukemia were 18.6% and 6.05% (active), respectively.
In the case of `N#Cc1c(C(F)(F)F)cc(Nc2ccc3nc(NCCN4CCCC4)oc3c2)n2c1nc1ccccc12`, the growth was 56.6% in the experiment with HCT-15 colon; 5.45% (active) with HT29 colon; 82.6% with SNB-75 CNS; 85.2% with SNB-19 CNS; 89% in the experiment with U251 CNS; 52.1% in the experiment on PC-3 prostate. In addition, the growth was 69.8% in the experiment with SK-MEL-5 melanoma; 78.1% in the experiment with UACC-62 melanoma; 62.3% in the experiment on LOX IMVI melanoma; 72.8% in the experiment with SK-MEL-28 melanoma; 83.8% with SK-MEL-2 melanoma; 73.6% in the experiment with EKVX NSCLC. Also, the growth in the experiment on SN12C renal was 55.6%; in the experiment on UO-31 renal, 66.6%; with TK-10 renal, 79.5%; in the experiment on ACHN renal, 83%; in the experiment with CAKI-1 renal, 74.1%; in the experiment on A498 renal, 52.8%. For the same molecule, the figures for the growth in the experiment with CCRF-CEM leukemia and in the experiment with MOLT-4 leukemia were 11% and 56.7%, respectively.
For `CCCCCCCC(=O)SCC/C=C/[C@@H]1CC(=O)NCc2cc(ccn2)C2=N[C@@](C)(CS2)C(=O)N[C@@H](C(C)C)C(=O)O1`, the growth in the experiment with HCT-15 colon is 1.6% (active); in the experiment with HT29 colon it was 1.74% (active); in the experiment on SNB-75 CNS, 31.8%; in the experiment with SNB-19 CNS, 10.2%; in the experiment with U251 CNS, -55.7% (active); with PC-3 prostate, 16.4%. In addition, the growth in the experiment with SK-MEL-5 melanoma was -95.3% (active); in the experiment on UACC-62 melanoma, -56.8% (active); in the experiment on LOX IMVI melanoma, -95.1% (active); with SK-MEL-28 melanoma, -24.7% (active); in the experiment with SK-MEL-2 melanoma, -2.2% (active); in the experiment with EKVX NSCLC, 19.9%. For the same molecule, the growth in the experiment on SN12C renal is 21.9%; in the experiment on UO-31 renal, -10.5% (active); with TK-10 renal, -15.6% (active); with ACHN renal it was -17.2% (active); in the experiment on CAKI-1 renal, -54.4% (active); in the experiment on CCRF-CEM leukemia it was 39%. Moreover, in the experiment on MOLT-4 leukemia, the growth was 12.8%.
In the case of `C=C1C[C@H](O)[C@H](Br)C(C)(C)[C@@]12CCC(C)=C(Cl)C2`, the growth with HCT-15 colon is -4.29% (active); in the experiment on HT29 colon, 3.04% (active); with SNB-75 CNS, 52.9%; in the experiment with SNB-19 CNS, 40.7%; with U251 CNS, 20.4%; in the experiment with PC-3 prostate it was 16.6%. For the same molecule, the growth in the experiment with SK-MEL-5 melanoma was -60.8% (active); in the experiment with UACC-62 melanoma it was -11.8% (active); with LOX IMVI melanoma, -5.6% (active); in the experiment with SK-MEL-28 melanoma, 30.1%; with SK-MEL-2 melanoma, 6.3% (active); with EKVX NSCLC it was 13.5%. Also, the growth in the experiment with SN12C renal was 22.6%; in the experiment with UO-31 renal it was 37.1%; with TK-10 renal, 31%; in the experiment on ACHN renal, 24.2%; with CAKI-1 renal, 16.3%; in the experiment on CCRF-CEM leukemia, 21.6%. Moreover, the growth with MOLT-4 leukemia was -8.16% (active).
With `CCOC(=O)C1=C(C)N=C2Sc3cc(OC(F)(F)F)ccc3N2[C@H]1c1ccccn1`, the growth with HCT-15 colon is 13.7%; in the experiment on HT29 colon, 39.2%; in the experiment with SNB-75 CNS it was 63.4%; in the experiment with SNB-19 CNS, 37.9%; with U251 CNS, 23.1%; in the experiment on PC-3 prostate, 50.9%. Also, the growth with SK-MEL-5 melanoma was 38.5%; with UACC-62 melanoma, 28.3%; with LOX IMVI melanoma, 32.9%; with SK-MEL-28 melanoma it was 42.4%; with SK-MEL-2 melanoma it was 43.6%; in the experiment with EKVX NSCLC, 26.8%. Further, the growth in the experiment with SN12C renal was 47.4%; with UO-31 renal, 33.1%; in the experiment with TK-10 renal, 51.1%; with ACHN renal, 32.8%; with CAKI-1 renal, 27.9%; in the experiment on CCRF-CEM leukemia, 43.3%. Also, in the experiment on MOLT-4 leukemia, the growth is 29.5%.
`Cc1cc(O)c2c(c1)C1OC(=O)CCCCCN1C1=C2C(=O)c2cccc(OC3CC(O)C(O)C(C)O3)c2C1=O` (stereo not given): the growth with HCT-15 colon is 46.1%; with HT29 colon, 93.7%; with SNB-75 CNS, 117%; in the experiment on SNB-19 CNS, 97.1%; in the experiment with U251 CNS, 63.1%; in the experiment on PC-3 prostate, 87.2%. Moreover, the growth is 86.9% in the experiment with SK-MEL-5 melanoma; 89.5% with UACC-62 melanoma; 34.3% in the experiment on LOX IMVI melanoma; 75.8% with SK-MEL-28 melanoma; 46.4% with SK-MEL-2 melanoma; 97% with EKVX NSCLC. For the same molecule, the growth in the experiment on SN12C renal is 66.3%; in the experiment with UO-31 renal, 99.9%; in the experiment with TK-10 renal, 142%; in the experiment on ACHN renal it was 69.1%; in the experiment on CAKI-1 renal, 96.9%; in the experiment on CCRF-CEM leukemia it was 57.8%. Besides, the growth with MOLT-4 leukemia was 63.3%.
For the molecule `COc1ccc(C2CC(=O)c3c(O)c(OC)c(OC)c(OC)c3O2)cc1O` (stereo not given), the growth with HCT-15 colon is 9.19% (active); in the experiment with HT29 colon it was 101%; in the experiment with SNB-75 CNS, 39.9%; in the experiment with SNB-19 CNS, 36.9%; in the experiment on U251 CNS, 25.7%; with PC-3 prostate it was 31.2%. For the same molecule, the growth is 18.9% in the experiment with SK-MEL-5 melanoma; 35.2% in the experiment on UACC-62 melanoma; 40.9% with LOX IMVI melanoma; 52.9% in the experiment on SK-MEL-28 melanoma; 48.8% with SK-MEL-2 melanoma; 50.4% with EKVX NSCLC. Besides, the growth in the experiment on SN12C renal is 45.4%; in the experiment on UO-31 renal it was 51.6%; in the experiment on TK-10 renal, 70.6%; in the experiment with ACHN renal, 40.4%; in the experiment on CAKI-1 renal it was 38.9%; in the experiment on CCRF-CEM leukemia, 24.2%. In addition, the growth in the experiment on MOLT-4 leukemia is 22%.
As to `Fc1ccc(NCc2cn(-c3ccccc3)nc2-c2ccc(OCc3ccccc3)cc2)cc1Cl`, the growth in the experiment with HCT-15 colon is 92.2%; with HT29 colon it was 71.3%; in the experiment with SNB-75 CNS it was 77.7%; with SNB-19 CNS, 95.1%; with U251 CNS, 97.1%; with PC-3 prostate it was 79.9%. In addition, the growth with SK-MEL-5 melanoma was 101%; in the experiment with UACC-62 melanoma it was 90.7%; in the experiment on LOX IMVI melanoma it was 96.7%; in the experiment with SK-MEL-28 melanoma, 98.9%; with SK-MEL-2 melanoma, 91.9%; in the experiment on EKVX NSCLC it was 85.7%. The growth was 91.6% with SN12C renal; 75% with UO-31 renal; 93.7% in the experiment on TK-10 renal; 91% in the experiment with ACHN renal; 82.9% in the experiment with CAKI-1 renal; 119% in the experiment with A498 renal. In addition, the growth in the experiment on CCRF-CEM leukemia was 92%; in the experiment with MOLT-4 leukemia, 85.8%.

The values are drawn from PubChem BioAssay (NCI).
